Screening data from PubChem.
MLL AF4-AF9 inh: blocks AF4 peptide binding to human AF9; P42568; AID 651704; AlphaScreen, biotin-AF4 peptide binding to FLAG-AF9; hit rate 0.47% among 350,000; inhibition, % at 10 µM;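 active = every replicate reaching a set inhibition limit, whatever the replicate mean, cut at about 25% in these data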
RAD52 anneal inh: inhibitors of human RAD52 DNA annealing | recombinant RAD52 DNA annealing, FRET fluorescence | inhibition, % at 18.7 µM | hit rate 0.46% among 360,000 | P43351;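 active = every replicate showing at least 50% inhibition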
Target sequence (P43351 whole entry, looked up): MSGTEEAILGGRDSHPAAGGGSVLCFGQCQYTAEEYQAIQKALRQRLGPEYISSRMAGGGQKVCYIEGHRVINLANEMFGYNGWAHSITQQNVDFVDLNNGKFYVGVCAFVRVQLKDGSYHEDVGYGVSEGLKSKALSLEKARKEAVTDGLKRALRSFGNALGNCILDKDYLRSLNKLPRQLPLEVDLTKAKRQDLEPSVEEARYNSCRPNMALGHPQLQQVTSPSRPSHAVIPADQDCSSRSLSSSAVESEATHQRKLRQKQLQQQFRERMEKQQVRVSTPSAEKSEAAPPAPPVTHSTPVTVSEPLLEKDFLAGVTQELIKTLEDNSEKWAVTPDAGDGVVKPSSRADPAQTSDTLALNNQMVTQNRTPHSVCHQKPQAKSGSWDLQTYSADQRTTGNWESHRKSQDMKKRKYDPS
NSD2 HMT inh: inhibitors of human histone methyltransferase NSD2. O96028. NSD2 peptide methylation, AlphaScreen, 120 min. inhibition, % at 12.5 µM. hit rate 0.54% among 310,000. AID 743445; in the data active = inhibition above about 50%
miR-122 sensor: miR-122 inhibition in Huh7 cells; activation (reporter increase), % at 12.5 µM; Huh7 miR-122 Renilla luciferase sensor, 48 h; neutral wells = 0, positive control = 100; hit rate 0.3% among 340,000;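 active = mean replicate activation score at least 90 and every replicate individually at or above 90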;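 also: higher luciferase means less miR-122 activity so hits act as miR-122 inhibitors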
Casp6 inh: inhibitors of human caspase-6. inhibition, % at 12.5 µM. hit rate 0.53% among 350,000. purified caspase-6, Z-VEID-R110 cleavage fluorescence. P55212;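 active = mean inhibition across replicates at least about 35%, with every replicate also reaching that limit, limit read from the data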
Alpha artifact: AlphaScreen assay artifact in NSD2 counter-screen; hit rate 9.4% among 1,500; AID 1053174; shares compounds with NSD2 HMT inh; AC35, µM (series often up to 10 µM); AlphaScreen artifact counterscreen, preloaded methylated H4 peptide; call rule not given here
Numbers stand for hits; 0 = inactive; ? = inconclusive; - = no result shown. A selection: hits, their analogues and other compounds. The true share with any hit is near 1.5%.

SMILES	MLL AF4-AF9 inh	RAD52 anneal inh	NSD2 HMT inh	miR-122 sensor	Casp6 inh	Alpha artifact
CC(C)[n+]1ccn(C2=C([O-])c3ccccc3C(=O)/C2=N\S(=O)(=O)c2ccccc2)c1	0	0	96	-	35	0
COc1ccccc1N=Nc1ccc(O)c2ncccc12	72	0	94	0	54	0
O=C1c2ccccc2-c2nc3ccccc3nc21	-	-	0	0	-	-
CCN1[C@@H]2Cn3c(cccc3=O)[C@H]1[C@@H](C(=O)NC1Cc3ccccc3C1)[C@@H]2CO	-	0	-	0	-	-
Cc1ccc(C(C[N+](=O)[O-])c2c(C)[nH]n(-c3ccccc3)c2=O)cc1 (configuration not stated)	0	0	102.9	0	0	0
CCOC(=S)SCC(=O)Nc1nc(C)c(C)s1	0	0	51	0	0	0
Cc1ccc(NC(=O)CCC(=O)OCC(F)(F)C(F)F)cc1	-	-	121	0	-	0
CC(=O)Nc1cc(-c2ccc(F)cc2)cn2c(-c3ccc(S(C)(=O)=O)cc3)cnc12	0	0	0	0	0	-
c1csc(-c2nn3c(Cn4cnc5ccccc54)nnc3s2)c1	-	-	0	0	-	-
CCOc1cc(N2CCOCC2)c(OCC)cc1NC(=O)c1cnccn1	0	0	64.3	0	0	0
COc1cc(/C=C2\SC(=Nc3ccccc3)NC2=O)cc(Cl)c1O	0	0	0	0	0	-
CCN(CC)CCCn1c(=S)[nH]c2ncccc2c1=O	-	-	54.8	0	-	0
Cc1ccc(-c2cc(C(=O)N/N=C/c3ccccc3)n[nH]2)o1	0	0	121.9	0	0	0
CSc1ncccc1C(=O)OCC(=O)N1CC2(C)CC1CC(C)(C)C2 (configuration not stated)	0	0	53	0	0	0
O=C(Nc1ccc(O)cc1)C1CC=CCC1 (configuration not stated)	-	-	126	0	-	0
Cc1nc(COC(=O)c2cc(O)c3ccccc3c2O)cs1	0	0	78	-	0	0
COc1ccc(NC(=O)Nc2ccc3c(c2)CC(=O)N([C@H](C)CO)C[C@H](C)[C@H](CN(C)Cc2ccc4c(c2)OCO4)O3)cc1	0	0	-	0	0	-
CN1CCN(CCCN2c3ccccc3Sc3ccc(S(=O)(=O)N(C)C)cc32)CC1	0	0	-	0	0	-
CCSc1ccc(-c2cc(NC=O)c3ncc(-c4cccc(C(=O)N(C)C)c4)n3c2)cc1	0	0	0	-	0	-
CN1C(=O)c2cc(NC(=O)c3cccs3)ccc2OC[C@@H]2O[C@@H](CC(=O)N3CCCCC3)CC[C@@H]21	0	0	-	0	0	-
Cc1nc(Cc2nnc(SCC(=O)Nc3c(C)cccc3C)o2)cs1	0	0	0	0	0	-
COc1ccccc1S(=O)(=O)N[C@@H]1CC[C@@H](CCn2cc(C3CC3)nn2)O[C@H]1CO	0	0	-	-	0	-
C[C@@H]1CN([C@@H](C)CO)C(=O)Cc2cc(NS(=O)(=O)c3cccs3)ccc2O[C@@H]1CN(C)S(C)(=O)=O	0	0	-	0	0	-
CC1(C)Oc2ccc(C(=O)N3CCCCC3)cc2N(CC(=O)NCc2ccccc2)C1=O	-	0	0	0	0	-
COc1ccc(CNC(=O)CCCn2nc(C)c([N+](=O)[O-])c2C)cc1OC	0	0	86	-	0	0
SMILES	MLL AF4-AF9 inh	RAD52 anneal inh	NSD2 HMT inh	miR-122 sensor	Casp6 inh	Alpha artifact
C[C@@H]1CCCCO[C@@H](CN(C)C(=O)Nc2ccc(F)cc2)[C@H](C)CN([C@H](C)CO)C(=O)c2cc(NC(=O)c3ccncc3)ccc2O1	0	0	-	0	0	-
CC(C)c1ccc(NC(=O)Nc2nc(C(N)C3CCCCC3)cs2)cc1 (configuration not stated)	?	0	0	0	0	-
CCCCN1C(=O)C(=Nc2cccc3cnccc23)c2ccccc21	0	0	73.9	-	0	0
C[C@@H]1CN([C@@H](C)CO)C(=O)c2cccc(NC(=O)Nc3ccc(F)cc3)c2O[C@@H]1CN(C)S(=O)(=O)c1cn(C)cn1	-	-	-	0	-	-
Cc1noc(C)c1NC(=O)Nc1ccc2c(c1)C(=O)N([C@@H](C)CO)C[C@H](C)[C@H](CN(C)C(=O)Nc1cccc3ccccc13)O2	0	0	-	0	0	-
CC(C)(C#N)NC(=O)C1CCCN1S(=O)(=O)c1ccc2ccccc2c1 (configuration not stated)	0	0	109	-	0	0
CCN(CC)c1ccc(NC(=O)CSc2ccsc2[N+](=O)[O-])c(C)c1	-	-	0	0	-	-
O=C1Cc2cc(S(=O)(=O)N3CCCCC3)ccc2N1	0	0	-	0	0	-
NC(=O)c1oc2ccc(Cl)cc2c1N	-	-	95	0	-	0
Cc1nnc(Sc2cc(NCCO)c([N+](=O)[O-])c3nonc23)s1	0	0	60	-	0	0
Cc1ccc(CSc2nnc(Nc3ccc(C)cc3)s2)cc1	-	0	126.6	0	0	0
O=C(O)CSc1cc(NS(=O)(=O)c2ccc(Br)cc2)c2ccccc2c1O	0	0	107	0	95	0
COc1cc(-c2nnn(Cc3ccccc3C)n2)cc(OC)c1OC	0	0	54	-	0	0
CCCC(=O)Nc1ccc(C(=O)O)cc1NC(=O)CCC	-	-	72	0	-	0
COc1ccc2c3c([nH]c2c1)[C@H](CO)N(C(=O)c1cccc(F)c1)CC31CCN(C(=O)CC2CC2)CC1	0	0	-	-	0	-
O=C(/C=C/c1ccc(O)c(O)c1)OC1C(O)CC(OC(=O)/C=C/c2ccc(O)c(O)c2)(C(=O)O)CC1O (configuration not stated)	0	0	66	0	0	0
CC(C)c1nc2oc3c(NCC4CCCO4)ncnc3c2c2c1COC(C)(C)C2 (configuration not stated)	-	-	54	194	-	0
C[C@@H]1CN([C@H](C)CO)C(=O)c2cc(NC(=O)NC3CCCCC3)ccc2O[C@@H](C)CCCCO[C@@H]1CN(C)C(=O)Cc1ccccc1	-	-	-	0	-	-
CCN(c1ccccc1)c1nc(=O)c2cccnc2s1	0	0	0	0	0	-
O=C(O)c1ccc(CN2C(=O)c3cccc4c([N+](=O)[O-])ccc(c34)C2=O)cc1	-	0	-	0	0	-
CCC(C)NCCCOc1cc(Cl)ccc1Cl (configuration not stated)	-	-	52	0	-	0
C/C(=N\NC(=O)c1cccc(F)c1)c1ccc(NC(=O)Cc2ccccc2)cc1	0	0	0	-	0	-
Cc1ccc(S(=O)(=O)Nc2ccc3c(c2)C(=O)N([C@H](C)CO)C[C@H](C)[C@@H](CN(C)C(=O)Cc2ccccc2)OCCCC[C@@H](C)O3)cc1	0	0	-	0	0	-
CN1CC(=O)Nc2ccccc2C1=O	0	0	0	-	0	-
